OPRM1-OPRD1 inv = inverse agonists of MOR-DOR heterodimerization, primary screen, cell-based, luminescence. cell-based MOR-DOR heterodimer luminescence, inverse agonism. inhibition, % at 9.3 µM. 0.21% of 340,000 active. AID 504357, 2011. Mu-type opioid receptor (Homo sapiens) + Delta-type opioid receptor (Homo sapiens), …; in the data active = inhibition above about 22%, passing the limit was not always enough
Target sequence (P35372 whole entry, looked up): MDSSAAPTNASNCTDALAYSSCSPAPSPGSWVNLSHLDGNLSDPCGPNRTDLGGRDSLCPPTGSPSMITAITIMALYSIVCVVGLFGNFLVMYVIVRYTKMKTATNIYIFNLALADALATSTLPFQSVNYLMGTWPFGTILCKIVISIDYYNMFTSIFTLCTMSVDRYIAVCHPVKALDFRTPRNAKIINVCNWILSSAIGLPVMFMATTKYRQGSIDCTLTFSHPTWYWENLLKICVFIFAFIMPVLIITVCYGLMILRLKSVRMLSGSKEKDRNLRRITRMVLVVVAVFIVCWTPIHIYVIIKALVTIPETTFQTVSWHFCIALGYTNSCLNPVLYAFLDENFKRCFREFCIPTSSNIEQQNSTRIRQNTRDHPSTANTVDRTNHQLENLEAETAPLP
Target sequence (P41143 whole entry, looked up): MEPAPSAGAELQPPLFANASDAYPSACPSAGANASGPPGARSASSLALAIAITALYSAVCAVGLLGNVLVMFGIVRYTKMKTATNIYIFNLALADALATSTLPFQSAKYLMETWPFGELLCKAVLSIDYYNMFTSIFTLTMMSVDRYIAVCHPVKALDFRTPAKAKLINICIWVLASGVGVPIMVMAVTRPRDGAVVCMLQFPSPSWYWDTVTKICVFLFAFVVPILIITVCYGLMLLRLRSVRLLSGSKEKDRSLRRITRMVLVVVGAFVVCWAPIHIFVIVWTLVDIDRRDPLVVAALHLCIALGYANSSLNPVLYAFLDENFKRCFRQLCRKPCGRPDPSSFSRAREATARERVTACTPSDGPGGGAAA
HTR5A inv ctr = HTR5A inverse agonists in luminescence cell assay, primary screen, counter-screen for OPRM1-OPRD1 heterodimer inverse agonist project, full-deck HTS | HTR5A cell line, inverse agonism | inhibition, % at 9.3 µM | 5-hydroxytryptamine receptor 5A (Homo sapiens), P47898 | 0.083% of 340,000 active; in the data active = inhibition mostly above about 23%, no sharp cut-off; inactive = mostly below about 18%
PvdQ acylase = P. aeruginosa PvdQ acylase inhibitors, primary screen, biochemical, fluorescence, plate reader and imaging, single point | purified PvdQ acylase | PvdQ acylase [Pseudomonas aeruginosa LESB58] | 0.063% of 340,000 active | inhibition, % at 10 µM; in the data active = inhibition above about 30%, passing the limit was not always enough
CR mimetic SO = reduction of superoxide in aged yeast, primary screen, HTS | AID 2690, 2010 | superoxide response (% of plate mean), % at 10 µM | 0.18% of 330,000 active | S. cerevisiae aged cells, superoxide DHE fluorescence; hits give low values;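 active = superoxide response under a set limit, about three screen SD below normal, cut at about 65% in these data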;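 note: yeast aged for seven days with compound at 30 °C before DHE staining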
HTR5A ag ctr = HTR5A agonists in luminescence cell assay, primary screen, counter-screen for OPRM1-OPRD1 heterodimer agonist project, full-deck HTS; 5-hydroxytryptamine receptor 5A (Homo sapiens), P47898; activation, % at 9.3 µM; cell-based; AID 504692, 2011; 0.61% of 340,000 active; in the data active = activation mostly above about 9.5%, no sharp cut-off; inactive = mostly below about 7.6%
MOR-DOR ag-1 = agonists of OPRM1-OPRD1 heterodimerization, primary screen, cell-based, luminescence; AID 504326, 2011; activation, % at 9.3 µM; Mu-type opioid receptor (Homo sapiens) + Delta-type opioid receptor (Homo sapiens), …; 0.3% of 340,000 active; cells
MOR-DOR ag-2 = OPRM1-OPRD1 heterodimerization promoters, counter-screen for HTR5A agonist project, cell-based, luminescence; shares compounds with HTR5A ag ctr; U2OS counter-screen cells, complementation luminescence, 3 h; activation, % at 9.3 µM; 13% of 800 active; AID 504913, 2011
HTR5A ag conf = HTR5A agonists, retest of hits, confirmation, cell-based, luminescence; HTR5A agonist cell assay; shares compounds with HTR5A ag ctr; activation, % at 9.3 µM; 17% of 800 active; in the data active = activation above about 17%
Numbers stand for hits; – = inactive; · = not tested or not shown; ! = repeats disagree. Shown are actives, neighbours in structure and some others; about 1.3% of the full set was active somewhere. Cut-off read from the data, not from the text of the source, unless noted: active = activation above about 18%; inactive = the rest.

SMILES	OPRM1-OPRD1 inv	HTR5A inv ctr	PvdQ acylase	CR mimetic SO	HTR5A ag ctr	MOR-DOR ag-1	MOR-DOR ag-2	HTR5A ag conf
Cc1ccccc1CC(=O)Nc1ccc2c(c1)CCC2	–	–	–	–	–	–	·	·
O=C(Nc1ccc(N2CCN(C(=O)c3cccs3)CC2)cc1)c1ccc(Br)o1	–	–	–	–	16	–	–	–
CN(C)C=Nc1ccccc1C1C=NNC1=O (stereo unspecified)	·	·	·	–	·	·	·	·
O=C(C1CCN(S(=O)(=O)c2ccc3c(c2)OCCO3)CC1)N1CCc2ccccc21	–	–	–	–	33	–	–	23
O=C1CC(c2cccc(Cl)c2)Cc2nc(N3CCN(c4ccccc4)CC3)ncc21 (stereo unspecified)	–	–	–	–	17	–	–	–
COc1ccc(OC)c(NC(=O)c2cc(OC(C)=O)cc(C(=O)Nc3cc(OC)ccc3OC)c2)c1	–	–	–	–	18	–	–	–
Cc1c(C(=O)Nc2nc3ccccc3[nH]2)oc2ccc(Br)cc12	–	–	–	–	–	–	·	·
COc1ccc(C)cc1NC(=O)COC(=O)c1ccc2c(c1)OCCO2	–	–	–	–	19	–	–	–
Cc1ccc(NC(=O)C2CC(O)CN2C(=O)OCc2ccccc2)c(C)c1 (stereo unspecified)	–	–	–	–	–	–	·	·
Oc1ccc(C2CNCCc3c2cc(O)c(O)c3Cl)cc1 (stereo unspecified)	–	–	–	–	32!	–	–	56
O=C(Cc1ccccc1)NCC(=O)OCc1cccc([N+](=O)[O-])c1	–	–	–	–	–	–	·	·
COCCn1c(C)cc(/C=C2\NC(=S)N(C)C2=O)c1C	–	–	–	–	–	–	·	·
CC1(NC(=O)Cc2csc(-c3ccc(Cl)cc3)n2)CCS(=O)(=O)C1 (stereo unspecified)	–	–	–	–	–	–	·	·
Cc1nnc(NC(=O)CN2CCN(Cc3ccccc3)CC2)s1	–	–	–	–	–	–	·	·
CCC(=O)Nc1ccc(C(=O)CN2C(=O)NC3(CCCCCC3)C2=O)cc1	–	–	–	–	–	–	·	·
O=C(CCCCCn1c(SCC(=O)c2ccccc2)nc2ccccc2c1=O)NCc1ccco1	–	–	–	–	21	–	59	29
CN(CC(=O)Nc1ccc(Cl)c(C(F)(F)F)c1)C(=O)c1ccc2c(c1)NC(=O)CS2	–	–	–	–	16	–	–	–
O=[N+]([O-])c1cc(C(F)(F)F)cc([N+](=O)[O-])c1Sc1n[nH]c(C(F)(F)F)n1	–	–	–	–	–	–	·	·
CCCCN(C)C(=O)c1cc2cc3ccc(OC)cc3nc2s1	–	–	–	–	21	–	–	–
O=C1OCCC1Sc1nnc(-c2cccs2)n1Cc1ccccc1 (stereo unspecified)	–	–	–	–	15	–	–	–
Cc1ccc(-c2nnn(CC(=O)N(CC3CCCO3)C(C(=O)NC3CCCC3)c3ccc(F)cc3)n2)o1 (stereo unspecified)	–	–	–	–	–	–	·	·
CC(=O)N1CCOc2ccc(S(=O)(=O)NCc3ccc(F)cc3)cc21	–	–	–	–	–	–	·	·
COc1ccc(C(=O)Cc2ccc(OC)c(OC)c2)c(OC)c1	–	–	–	–	19	–	–	–
CCOC(=O)c1nnn(CC(=O)N2N=C(c3ccccc3)CC2c2ccccc2)c1C(=O)OCC (stereo unspecified)	–	–	–	–	–	–	·	·
COc1ccc(-c2ccc(-c3cc(=O)oc4c(C(C)C)ccc(C)c34)cc2)cc1	–	–	–	–	–	–	·	·
SMILES	OPRM1-OPRD1 inv	HTR5A inv ctr	PvdQ acylase	CR mimetic SO	HTR5A ag ctr	MOR-DOR ag-1	MOR-DOR ag-2	HTR5A ag conf
CC(CCc1ccccc1)NC(=O)CCC1CCCC1 (stereo unspecified)	·	·	·	–	·	·	·	·
CCOC(=O)Cn1c(=O)cc(C)c2ccccc21	–	–	–	–	–	–	·	·
O=C(NCC1CCCCC1)c1cc(S(=O)(=O)N2CCCCC2)ccc1Cl	–	–	–	–	–	–	·	·
CCN1CCC(O)(/C=C/c2ccc(C(C)C)cc2)C(C(=O)/C=C/c2ccc(C(C)C)cc2)C1 (stereo unspecified)	–	–	–	·	18	–	51	27
O=C(NCc1ccccc1)c1ccc(F)c(F)c1	–	–	–	–	14	–	–	–
COc1cc(C2C=C(Nc3ccccc3)C(=O)N2c2ccccc2)ccc1O (stereo unspecified)	–	–	–	–	–	–	·	·
Cc1cc(C(=O)CCC(=O)NCC(=O)Nc2c(C)cccc2C)c(C)s1	–	–	–	–	–	–	·	·
CCN(CC)CCNC(=O)c1ccc(NC(=O)COc2ccc3c(c2)CCC3)cc1	–	–	–	–	17	–	–	–
CCN(CCO)C(=O)c1ccc2nc(Cc3ccc(OC)cc3)oc2c1	–	–	–	–	–	–	·	·
O=C(CN1CCN(S(=O)(=O)c2ccc(Cl)cc2)CC1)NC1CCCC1	–	–	–	–	–	–	·	·
CC1=NNC(=O)/C1=C\c1cn(-c2ccccc2)nc1-c1ccc(Cl)cc1	–	–	–	–	23	–	–	–
O=C(Nc1cccc([N+](=O)[O-])c1)NN1CCCCCC1	–	–	–	·	–	–	·	·
Cc1cc(C(=O)COC(=O)C2=COCCO2)c(C)n1-c1cccc(F)c1	–	–	–	–	16	–	–	–
CCCCCC(C)NC(=S)NC(=O)c1cc(S(=O)(=O)N2CCOCC2)ccc1C (stereo unspecified)	–	–	–	–	15	–	–	–
c1ccc2c(-c3csc(-c4ccncc4)n3)c[nH]c2c1	–	–	–	–	21	–	–	–
CN(C)c1cccc(C(=O)NCC2CCCO2)c1 (stereo unspecified)	–	–	–	–	20	–	–	–
O=C(Nc1nnc(SCC(=O)N2CCOCC2)s1)C1CC(=O)N(c2ccccc2)C1 (stereo unspecified)	–	–	–	–	17	–	32	–
CN(C)Cc1c(O)ccc2occ(C(=O)c3ccccc3)c12	–	–	–	–	19	–	–	47
